The source of these data is PubChem BioAssay.

In assay [1] the test system is Wnt5a (protein binding on small-molecule microarray). The assay is described as follows: small molecules binding Wnt5a protein – biophysical, small-molecule microarray, 635/667 nm fluorescence, primary screen (AID 1142).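 Also: fluorescence read at 667 nm with signal to noise per printed feature.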 As to conditions: 635 nm fluorescence, higher = more signal.
A short description of assay [2]: ATP-based viability of Huh7 replicon cells – cell-based, CellTiter-Glo luminescence, basal, 48 h, cytotoxicity control for HCV replication inhibitor project, primary screen (AID 1143).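 Also: Huh7 hepatoma cells carrying a hepatitis C replication reporter with no stimulus; test concentration not given here.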 Conditions: higher = more signal, called active from +8 up or from −8 down. For orientation: Replicon systems follow genome replication, usually without infectious particles.
Assay [3] is described as follows: Pseudomonas biofilm growth suppression – PAO1 strain, BacTiter-Glo luminescence, LB-PBS, primary screen (AID 1144). Conditions: P. aeruginosa PAO1 biofilm, 12 h, higher = more signal.
The nature of assay [4]: basal CRE-LacZ reporter activity in PC12 – cell-based, unstimulated, primary screen (AID 1145). Conditions: no forskolin, luminescence, 4.5 h, higher = more signal, called active from +8 up or from −8 down.
The nature of assay [5]: forskolin-driven CRE-LacZ activity in PC12 – cell-based, CRE-LacZ reporter, forskolin-stimulated, primary screen (AID 1146).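 Also: PC12 cells with 6xCRE LacZ reporter stimulated by forskolin 10 µM; beta-galactosidase reporter signal reflecting CREB driven transcription.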 Conditions: luminescence, 4.5 h, higher = more signal, called active from +8 up or from −8 down.
For assay [6], the target named is Streptavidin (Streptomyces avidinii) (UniProt P22629). The assay is described as follows: compounds binding control protein streptavidin – biophysical, small-molecule microarray, 635/667 nm fluorescence, artefact control for SMM compound annotation, primary screen (AID 1147).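 Also: signal reflects streptavidin binding to arrayed compounds as a control protein.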 As to conditions: higher = more signal.
Assay [7] in a line: probe aInhba binding on compound microarray – biochemical, small-molecule microarray, 635/667 nm fluorescence, primary screen (AID 1148).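 Also: score merges 667nm spot fluorescence with signal-to-noise for antibody binding to printed compounds.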 Conditions: higher = more signal.
Assay [8] concerns the target Torsin-1A (Homo sapiens) (UniProt O14656). The assay is described as follows: TOR1A wild-type binding on microarray – cell lysate, small-molecule microarray, lysate, 635/667 nm, primary screen (AID 1149). As to conditions: COS7 hTOR1A-WT lysate, 635 nm fluorescence, higher = more signal.
Assay [9] has the same target. The assay is described as follows: torsin A mutant lysate binding on microarrays – cell lysate, small-molecule microarray, COS7 lysate, 635/667 nm fluorescence, primary screen (AID 1150).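 Also: score pools 667 nm emission and signal to noise measuring lysate protein binding.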 Conditions: COS7 hTOR1A mutant lysate, 635 nm fluorescence, higher = more signal.
The test system of assay [10] is Sonic hedgehog protein (Shh). The assay is described as follows: Sonic hedgehog microarray binding compounds – biochemical, small-molecule microarray, 635/667 nm fluorescence, primary screen (AID 1151).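 Also: Shh protein binding to compounds spotted on small-molecule microarray slides; score combines spot fluorescence intensity with signal-to-noise across triplicate slides.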 As to conditions: 635 nm fluorescence, higher = more signal.
The nature of assay [11]: optical density shifts of acrAB sulA E. coli – strain DRC41, OD650, 48 h, E. coli filamentation inducer project, primary screen (AID 1152).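 Also: E. coli MC1000 strain DRC41 lacking acrAB efflux pump and sulA.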 Conditions: higher = more signal, called active from +8 up or from −8 down.
Assay [12] can be described thus: probe aLefty1 binding on compound microarray – biochemical, small-molecule microarray, 635/667 nm fluorescence, primary screen (AID 1153).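 Also: score merges spot fluorescence with signal-to-noise ratio from the scanned slide images.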 Conditions: higher = more signal.
The nature of assay [13]: plasmodial surface anion channel blockers, osmotic lysis – cell-based, P. falciparum Indochina, OD700, 1 h, primary screen (AID 1154). Conditions: P. falciparum Indochina infected RBC osmotic lysis, higher = more signal, called active from +8 up or from −8 down.
A short description of assay [14]: plasmodial surface anion channel blockers, osmotic lysis – cell-based, P. falciparum Indochina, OD700, 2 h, primary screen (AID 1155).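 Also: lysis reports solute entry through the parasite surface anion channel PSAC.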 Conditions: P. falciparum Indochina infected erythrocytes, higher = more signal, called active from +8 up or from −8 down.
The nature of assay [15]: changes in parasitized red cell lysis, either direction – P. falciparum Indochina, OD700, 3 h, PSAC antagonist project, primary screen (AID 1156). As to conditions: P. falciparum-infected erythrocytes, osmotic lysis, higher = more signal, called active from +8 up or from −8 down.
Assay [16] in a line: plasmodial surface anion channel blockers, osmotic lysis – cell-based, P. falciparum Indochina, OD700, 18 h, primary screen (AID 1157). As to conditions: P. falciparum Indochina infected erythrocytes, osmotic lysis OD700, 18 h; higher = more signal, called active from +8 up or from −8 down.
A short description of assay [17]: S6 kinase pathway phospho-S6 level changes – cell-based, A549, cytoblot, luminescence, serum-stimulated, primary screen (AID 1158).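 Also: serum-stimulated A549 lung adenocarcinoma cells; signal is phosphorylated S6 detected by cytoblot immunostaining with HRP secondary.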 Conditions: 5 h, higher = more signal.
The target of assay [18] is NADPH oxidase 2 (Homo sapiens) (UniProt P04839). The assay is described as follows: compounds shifting NOX2 Amplex Red fluorescence – cell-based, HEK293-NOX2, PMA-stimulated, NOX inhibitor project, primary screen (AID 1159). Also: test concentration not given here. As to conditions: 45 min, higher = more signal, called active from +8 up or from −8 down.
For assay [19], the target named is NADPH oxidase 4 (Homo sapiens) (UniProt Q9NPH5). The assay is described as follows: compounds shifting NOX4 Amplex Red fluorescence – cell-based, HEK293-NOX4, tetracycline-induced, NOX inhibitor project, primary screen (AID 1160). Conditions: HEK293-NOX4, Amplex Red H2O2 fluorescence, 45 min; higher = more signal, called active from +8 up or from −8 down.
Assay [20] concerns the target NADPH oxidase 5 (Homo sapiens) (UniProt Q96PH1). The assay is described as follows: compounds shifting NOX5 Amplex Red fluorescence – cell-based, HEK293-NOX5, NOX inhibitor project, primary screen (AID 1161). Conditions: HEK293-NOX5, ionomycin, 45 min, higher = more signal.

Molecules are shown by their SMILES. The source made the active and inactive calls. Unless noted, no rule for the calls is given here.

Sequence of NADPH oxidase 4 (Homo sapiens) (Q9NPH5 whole entry, looked up): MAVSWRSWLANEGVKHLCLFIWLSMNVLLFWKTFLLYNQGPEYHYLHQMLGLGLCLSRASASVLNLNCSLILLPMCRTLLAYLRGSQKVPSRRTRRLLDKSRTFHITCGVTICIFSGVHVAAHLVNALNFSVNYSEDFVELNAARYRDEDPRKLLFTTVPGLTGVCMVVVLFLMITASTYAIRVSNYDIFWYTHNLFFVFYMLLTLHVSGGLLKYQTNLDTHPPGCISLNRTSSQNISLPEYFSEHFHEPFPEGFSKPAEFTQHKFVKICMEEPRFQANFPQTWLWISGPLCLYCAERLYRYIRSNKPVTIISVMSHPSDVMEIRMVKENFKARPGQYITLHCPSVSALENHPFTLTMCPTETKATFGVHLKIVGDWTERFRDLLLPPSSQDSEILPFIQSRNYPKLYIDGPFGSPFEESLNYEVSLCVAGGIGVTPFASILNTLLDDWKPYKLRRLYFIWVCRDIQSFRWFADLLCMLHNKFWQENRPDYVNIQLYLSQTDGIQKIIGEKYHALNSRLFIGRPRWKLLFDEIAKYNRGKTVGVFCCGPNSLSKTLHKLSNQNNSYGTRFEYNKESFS
Sequence of NADPH oxidase 5 (Homo sapiens) (Q96PH1 whole entry, looked up): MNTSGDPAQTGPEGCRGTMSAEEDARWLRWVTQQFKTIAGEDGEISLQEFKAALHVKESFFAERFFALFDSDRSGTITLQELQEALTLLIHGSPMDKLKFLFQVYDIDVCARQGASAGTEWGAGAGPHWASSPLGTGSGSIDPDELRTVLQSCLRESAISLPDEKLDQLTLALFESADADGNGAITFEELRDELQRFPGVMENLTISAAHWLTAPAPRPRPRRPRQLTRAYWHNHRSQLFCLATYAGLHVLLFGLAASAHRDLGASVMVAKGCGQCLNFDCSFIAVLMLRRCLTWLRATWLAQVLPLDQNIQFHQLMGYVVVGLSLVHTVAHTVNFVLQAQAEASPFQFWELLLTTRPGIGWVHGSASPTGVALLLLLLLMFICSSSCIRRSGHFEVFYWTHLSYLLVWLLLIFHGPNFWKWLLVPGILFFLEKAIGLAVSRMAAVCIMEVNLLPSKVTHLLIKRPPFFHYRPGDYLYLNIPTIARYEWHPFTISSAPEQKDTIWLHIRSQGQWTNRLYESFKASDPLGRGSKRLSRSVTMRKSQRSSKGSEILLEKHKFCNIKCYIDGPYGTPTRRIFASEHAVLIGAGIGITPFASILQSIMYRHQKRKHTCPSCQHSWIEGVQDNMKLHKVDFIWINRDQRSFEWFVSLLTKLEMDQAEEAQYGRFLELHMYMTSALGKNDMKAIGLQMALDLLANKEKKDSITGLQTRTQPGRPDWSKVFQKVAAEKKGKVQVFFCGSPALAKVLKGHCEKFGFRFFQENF
Sequence of Streptavidin (Streptomyces avidinii) (P22629 whole entry, looked up): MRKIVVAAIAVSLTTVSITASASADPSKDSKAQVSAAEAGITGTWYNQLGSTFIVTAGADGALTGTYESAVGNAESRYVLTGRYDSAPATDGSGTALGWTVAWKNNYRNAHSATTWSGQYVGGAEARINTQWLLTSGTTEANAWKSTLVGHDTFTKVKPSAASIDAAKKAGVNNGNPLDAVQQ
Sequence of Torsin-1A (Homo sapiens) (O14656 whole entry, looked up): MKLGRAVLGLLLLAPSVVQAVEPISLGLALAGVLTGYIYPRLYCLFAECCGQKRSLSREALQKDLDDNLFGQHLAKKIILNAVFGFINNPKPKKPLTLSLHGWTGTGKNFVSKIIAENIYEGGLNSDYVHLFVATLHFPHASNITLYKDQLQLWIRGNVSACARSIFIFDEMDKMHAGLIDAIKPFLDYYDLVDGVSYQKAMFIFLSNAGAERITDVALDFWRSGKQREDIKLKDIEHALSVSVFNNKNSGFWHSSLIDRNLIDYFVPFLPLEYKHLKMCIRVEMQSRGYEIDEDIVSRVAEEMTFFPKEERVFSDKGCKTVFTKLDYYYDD
Sequence of NADPH oxidase 2 (Homo sapiens) (P04839 whole entry, looked up): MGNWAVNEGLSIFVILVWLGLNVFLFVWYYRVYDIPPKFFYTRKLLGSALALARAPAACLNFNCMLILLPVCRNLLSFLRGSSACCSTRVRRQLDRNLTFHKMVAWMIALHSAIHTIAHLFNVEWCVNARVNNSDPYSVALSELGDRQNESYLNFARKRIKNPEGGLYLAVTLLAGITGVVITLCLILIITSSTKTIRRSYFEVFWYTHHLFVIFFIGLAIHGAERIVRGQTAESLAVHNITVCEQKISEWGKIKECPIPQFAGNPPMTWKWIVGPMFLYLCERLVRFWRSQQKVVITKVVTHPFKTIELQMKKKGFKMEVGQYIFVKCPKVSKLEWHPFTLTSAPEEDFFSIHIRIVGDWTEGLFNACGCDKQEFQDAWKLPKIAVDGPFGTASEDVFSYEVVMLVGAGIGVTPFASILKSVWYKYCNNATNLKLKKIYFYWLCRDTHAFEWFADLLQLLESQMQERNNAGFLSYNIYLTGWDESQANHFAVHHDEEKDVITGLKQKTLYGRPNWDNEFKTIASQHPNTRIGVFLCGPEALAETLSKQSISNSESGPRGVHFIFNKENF

`COC(=O)[C@@]1(Cc2ccc(F)cc2)[C@H]2c3cc(C(=O)N(C)C)n(CCn4cc([N+](=O)[O-])nc4C)c3C[C@H]2CN1C(=O)c1ccccc1`: the composite z-score in assay [1] is 0.453; in assay [6], 0.0438; in assay [7], 0.234; in [8], -0.0611; in assay [9], 0.373; in [10], -0.755. Further, the composite z-score in [12] was 0.0861. The z-score in [2] is 0.278 (inactive); in assay [3], -0.0864 (inactive); in [4], -0.761 (inactive); in assay [5], 0.17 (inactive); in [11], -2.34 (inactive); in assay [13], 0.496 (inactive). Besides, the z-score is 0.288 (inactive) in assay [14]; 0.0718 (inactive) in assay [15]; 0.544 (inactive) in assay [16]; 0.0938 in assay [17]; 0.762 (inactive) in assay [18]; -0.00316 (inactive) in [19]. Besides, the z-score in [20] was -0.683.
In the case of `COc1ccc([Si](C)(C)[C@H]2[C@H](CCn3cc([C@H](O)c4ccccc4)nn3)O[C@@]3(C(=O)N(C)c4c(Br)cc(C)cc43)[C@@H]2C)cc1`, the composite z-score in assay [1] was -0.0472; in [6] it was -0.124; in assay [7], -0.208; in assay [8] it was 0.877; in assay [9], 0.19; in [10], 0.964. The compound also showed a composite z-score in [12] of -0.196. The z-score in [2] is -4.01 (inactive); in assay [3] it was -0.23 (inactive); in assay [4], 7.95 (inactive); in [5], -1.66 (inactive); in assay [11] it was 0.45 (inactive); in assay [13] it was 5.6 (inactive). Also, the z-score was 1.59 (inactive) in assay [14]; 1.25 (inactive) in [15]; 1.11 (inactive) in assay [16]; -0.108 in assay [17]; 0.276 (inactive) in [18]; 0.825 (inactive) in assay [19]. Moreover, the z-score in assay [20] turned out to be 0.37.
`O=C1c2ccccc2[C@@]2(Cc3ccccc3N(Cc3ccccc3)C2=O)[C@H](c2ccc(CO)cc2)N1Cc1ccccc1`: the composite z-score in assay [1] was -0.201; in assay [6], -0.0807; in assay [7], -0.176; in assay [8] it was -0.953; in [9], -0.773; in assay [10] it was -0.907. Also, the composite z-score in assay [12] is -0.147. Besides, the z-score is 0.579 (inactive) in assay [2]; -0.124 (inactive) in [3]; 0.0279 (inactive) in [4]; 0.806 (inactive) in assay [5]; -0.757 (inactive) in assay [11]; -0.0384 (inactive) in assay [13]. The z-score in assay [14] was 0.0732 (inactive); in assay [15] it was 0.0046 (inactive); in [16], -0.11 (inactive); in assay [17] it was 0.244; in assay [18], 0.0584 (inactive); in assay [19], 0.572 (inactive). Also, the z-score in assay [20] was -0.107.
`CCCCC(=C=CC[C@@H](O)c1cccc(OCCO)c1)C[C@@H](O)COCc1ccccc1`: the composite z-score in [1] was -0.225; in assay [6] it was -0.577; in assay [7] it was -0.05; in [8], -0.387; in [9], -0.444; in [10], 0.362. This compound also gave a composite z-score in assay [12] of -0.101. Also, the z-score in assay [2] is -2.51 (inactive); in assay [3], -0.279 (inactive); in assay [4], 6.81 (inactive); in [5] it was -0.731 (inactive); in assay [11] it was 1.76 (inactive); in assay [13], 16.3 (active). Also, the z-score in [14] was 1.3 (inactive); in [15] it was 0.605 (inactive); in assay [16] it was -1.07 (inactive); in assay [17], 2.58; in assay [18], -1.61 (inactive); in assay [19], -1.01 (inactive). The z-score in [20] was -2.47.
Consider `COCCOC(=O)N1C(=O)[C@@]2(c3cc(C#CC4=CCCCC4)ccc31)[C@H](c1ccc(OCCO)cc1)N1[C@H](c3ccccc3)[C@H](c3ccccc3)OC(=O)[C@H]1[C@@H]2C(=O)N1CCCCCCC1`, for which the composite z-score is 0.266 in assay [1]; 0.945 in assay [6]; 1.05 in assay [7]; 0.984 in assay [8]; 0.84 in assay [9]; 1.91 in assay [10]. The composite z-score in [12] is 1.85. For the same compound, the z-score in assay [2] was -4.59 (inactive); in assay [3], -1.17 (inactive); in [4], -0.698 (inactive); in assay [5], -1.13 (inactive); in assay [11] it was 3.39 (inactive); in [13], 2.24 (inactive). For the same compound, the z-score in assay [14] was 0.742 (inactive); in [15], 0.171 (inactive); in assay [16] it was -0.521 (inactive); in assay [17], 2.26; in assay [18] it was 1.44 (inactive); in assay [19], 0.639 (inactive). Also, the z-score in assay [20] is 1.3.
For `COCCOC(=O)N1C(=O)[C@@]2(c3cc(C#CC4(O)CCCCCC4)ccc31)[C@H](c1ccccc1OCCO)N1[C@H](c3ccccc3)[C@H](c3ccccc3)OC(=O)[C@H]1[C@@H]2C(=O)N1CCCCCCC1`, the composite z-score in assay [1] is 0.611; in assay [6], 1.64; in assay [7], 1.2; in [8], 0.812; in [9], 1.02; in [10] it was 2.01. The same compound registered a composite z-score in assay [12] of 2.49. In addition, the z-score in assay [2] is -4.01 (inactive); in assay [3], -0.977 (inactive); in assay [4], -1.01 (inactive); in assay [5], 0.881 (inactive); in [11], 0.499 (inactive); in assay [13], 0.257 (inactive). For the same compound, the z-score in [14] was 0.755 (inactive); in assay [15], 0.196 (inactive); in assay [16], 0.653 (inactive); in assay [17], 0.119; in assay [18], 0.297 (inactive); in assay [19], 0.104 (inactive). For the same compound, the z-score in assay [20] stood at 1.13.
For the compound `CC(C)C[C@@H]1NC(=O)C([C@@H](C)OCc2ccccc2)NC(=O)[C@@]23C(=O)N[C@@H](Cc4ccccc4)C2[C@H](C)[C@@]2(C)O[C@H]2C3/C=C/CC/C=C/CNC1=O` (stereo not given in full), the composite z-score in assay [1] is 0.237; in [6], 0.264; in assay [7], -0.206; in [8] it was -0.608; in assay [9] it was 0.32; in assay [10] it was 1.07. The compound further yielded a composite z-score in assay [12] of -0.164. The z-score was -4.9 (inactive) in assay [2]; -0.469 (inactive) in assay [3]; 1.76 (inactive) in assay [4]; -1.52 (inactive) in assay [5]; 0.757 (inactive) in assay [11]; 1.35 (inactive) in assay [13]. Also, the z-score in [14] was -0.601 (inactive); in assay [15], -0.0722 (inactive); in [16] it was -1.61 (inactive); in assay [17] it was 0.189; in [18], 0.681 (inactive); in assay [19], 0.98 (inactive). Further, in assay [20], the z-score was -0.24.
As for `Cc1ccc(S[C@]2(C(=O)NCCCN(C)C)CC(=O)N(Cc3ccccc3Cl)[C@@H]2c2ccc(CO)cc2I)cc1`, the composite z-score in assay [1] is -0.256; in assay [6], -0.245; in assay [7] it was -0.157; in assay [8] it was -0.601; in assay [9], -0.679; in assay [10] it was -0.995. The composite z-score in assay [12] was -0.0573. Further, the z-score in assay [2] is -0.826 (inactive); in assay [3] it was 0.601 (inactive); in assay [4], 0.0924 (inactive); in [5] it was 0.752 (inactive); in [11], 1.02 (inactive); in assay [13], 4.18 (inactive). Also, the z-score was 0.987 (inactive) in [14]; 0.524 (inactive) in [15]; 0.498 (inactive) in [16]; -0.344 in assay [17]; 0.255 (inactive) in assay [18]; -1.15 (inactive) in assay [19]. Besides, the z-score in [20] worked out at 1.78.
